Data: the supplement of paper PMC10681739

Columns and labels:
ETS1 [1] = molecular target: T1, ETS1 (UniProt P14921); assay: ETS1 binding intensity (PBM fluorescence), ETS1 alone (arbitrary fluorescence units); higher = stronger binding; details: ETS1 concentration 1 nM; RUNX1 concentration 0 nM
T1 sequence: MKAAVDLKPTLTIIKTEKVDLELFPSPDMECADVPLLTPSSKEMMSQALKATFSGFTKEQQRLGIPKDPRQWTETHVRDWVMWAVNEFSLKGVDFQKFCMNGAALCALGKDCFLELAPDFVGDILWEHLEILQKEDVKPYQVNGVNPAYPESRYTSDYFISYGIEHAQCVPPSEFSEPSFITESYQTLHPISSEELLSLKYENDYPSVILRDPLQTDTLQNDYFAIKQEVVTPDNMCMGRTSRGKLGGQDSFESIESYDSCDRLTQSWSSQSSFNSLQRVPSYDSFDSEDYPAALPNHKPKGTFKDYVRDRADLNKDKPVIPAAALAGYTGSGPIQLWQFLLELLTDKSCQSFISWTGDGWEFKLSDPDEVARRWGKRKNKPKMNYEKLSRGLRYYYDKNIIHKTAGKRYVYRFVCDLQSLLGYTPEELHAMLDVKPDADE

RUNX1 [2] = molecular target: RUNX1 (UniProt Q01196); assay: RUNX1 binding intensity (PBM fluorescence), RUNX1 alone (arbitrary fluorescence units); higher = stronger binding; details: RUNX1 concentration 2 nM; ETS1 concentration 0 nM
Method: (§1)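 Cooperative gcPBM on 36-bp genomic probes with neighbouring ETS1 and RUNX1 sites. Recombinant human RUNX1 (2 nM) was incubated alone or with ETS1 (25 nM) and detected with anti-RUNX1 antibody plus Alexa488 secondary. Values are medians over 4 replicate spots; the RUNX1+ETS1 data were normalised to the RUNX1-only data. The probes sit in constant array flanks that are not printed.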

ETS1 [3] = molecular target: T1, ETS1; assay: ETS1 binding intensity (PBM fluorescence) in presence of RUNX1, normalised to ETS1-only experiment (arbitrary fluorescence units); higher = stronger binding; details: ETS1 concentration 1 nM; RUNX1 concentration 25 nM
RUNX1 [4] = molecular target: RUNX1 (UniProt Q01196); assay: RUNX1 binding intensity (PBM fluorescence) in presence of ETS1, normalised to RUNX1-only experiment (arbitrary fluorescence units); higher = stronger binding; details: RUNX1 concentration 2 nM; ETS1 concentration 25 nM
Method: as §1
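For RUNX1 binding intensity (PBM fluorescence) in presence of ETS1, normalised to RUNX1-only experiment in this document: Full-length recombinant human ETS1 or RUNX1 bound to double-stranded 36-bp genomic probes on microarrays, detected by protein-specific primary antibody and Alexa488 secondary, spot fluorescence as median of four replicate spots.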
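For RUNX1 binding intensity (PBM fluorescence), RUNX1 alone in this document: Full-length recombinant human RUNX1 bound to double-stranded 36-bp genomic probes on a high-density microarray, scored as Alexa488 fluorescence per spot via anti-RUNX1 antibody, median of four replicate spots.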

RUNX1, sequence (Q01196 whole entry): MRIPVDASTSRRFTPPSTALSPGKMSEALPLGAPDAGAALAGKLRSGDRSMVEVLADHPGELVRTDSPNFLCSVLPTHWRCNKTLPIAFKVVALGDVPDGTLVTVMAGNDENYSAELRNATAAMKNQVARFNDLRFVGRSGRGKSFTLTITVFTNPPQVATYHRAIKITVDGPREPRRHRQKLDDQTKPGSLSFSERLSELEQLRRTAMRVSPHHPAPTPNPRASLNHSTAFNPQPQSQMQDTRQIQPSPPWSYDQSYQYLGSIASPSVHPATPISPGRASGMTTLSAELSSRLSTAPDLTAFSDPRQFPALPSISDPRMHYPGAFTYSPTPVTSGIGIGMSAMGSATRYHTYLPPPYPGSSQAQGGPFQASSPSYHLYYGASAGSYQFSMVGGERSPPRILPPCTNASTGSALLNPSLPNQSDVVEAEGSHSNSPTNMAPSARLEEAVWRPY

Sequence	ETS1 binding intensity (ETS1 [1])	RUNX1 binding intensity (RUNX1 [2])	ETS1 binding intensity (ETS1 [3])	RUNX1 binding intensity (RUNX1 [4])
GTGCTCCTCGCTTCCTCCGCGGTCTTCCGAGCGGTC	465	1150	365	1370
ACACCTCAGGCAGGATGTGGTAGGGGTTGCCCCAGA	3730	1020	6810	2700
GGATGAACAGGAAGCTAAAGTAAATACCACAGTGAC	1710	764	3860	1190
GGGAACTCACACCGGAAACCACAGAACCAAGAGTGG	7140	3800	16300	6540
TGCCACATCCTGCCCCTCCCCAGGTCTAACCACCAA	696	1260	754	3360
ATGTTAACATCCTGCCATGAAAACCGCAAGAAGGGC	680	19000	3730	26000
AGCAGCTGCCAGAGGAAGTCTGCGGTCGGAACAGGC	1260	1410	10800	3400
GCTAAGGTGAAAGGAAGTGGGTTTTGTCTTTTTTTT	2500	854	4150	1340
CCGCGCCGCTTCCTCCAGACACCGCAAGGGGGTGCT	325	893	446	1660
GTTGAGTAGTGACAGGAAGTGACCGCAAGGGGGCGC	10700	1860	44800	3540
TCAATAAGACAGGATGTTCTCCAACCGCATTAAGCT	3270	854	22100	2910
ATCTTACCCCGGAAATGACAACAGTGCCGCAAACTG	7580	906	10400	1620
AAACTACTTTCCTTCCTACCAAAACCACACTAAAGA	620	2140	844	1920
TCCAAGGCGGAAAAAACCCGCCCTAAACCGCACCCC	464	1470	1040	1460
ACACAGGAAGGACGCACGCTCCCGCCCCAACCACAT	690	901	563	1060
CGCCTACTCTACTTCCGCGGTCGGCCGGGTAAGGAC	603	2130	754	2900
GGGCCCGGGCCAGGAAGTGGTTTTGCAGAGGTGTTT	4630	763	7660	1930
GGACGCTTCCGGTGGAAGGGAGCTGTTGCGGGGCTT	1410	716	1660	1950
CCAGAATGCAGGAAGTGCTGTGGTTTGACTTTGTTT	3550	831	9350	1970
GCCGGGCACTTCCTGTGGAGGCCGCAGCGGGTGCGC	1330	709	1560	1780

Sequence	ETS1 binding intensity (ETS1 [1])	RUNX1 binding intensity (RUNX1 [2])	ETS1 binding intensity (ETS1 [3])	RUNX1 binding intensity (RUNX1 [4])
AAAATTAAAGCAGGAAGTAATCAACCACATCAAATG	3130	761	9610	1610
CAGCTCCGACTTCCGGGTGCGGTACGGCGAAGCAGA	1320	756	1610	2140
CTCCTGTTCCGGCTCAAAGGGAAACCGCTGCTTTTC	605	1210	907	1460
GTGCAGACAGGAAATAGCTGCTCTGCGGCAGCCCGA	5830	752	6350	1070
GGCGGATGGGGAGAAGAGAGTGGCTGTGGTCTCTGG	371	861	491	712
ACTTTAATAGAGTCCGGATGCGGTTAGGCTGACAGA	2670	2000	30400	7430
CCGCTTCCGGCCTTCGCCCGGCTTACCCGCGTCGCA	1490	1070	1740	2920
GCAAACAGCACATCCGGTGTGGTCGACGGGTCCTCC	5820	728	6160	1830
AGGCCGTGCAGGAAATGAGACCCACAGCCACGTCAC	1800	789	2180	977
GCCATTAAAGCAGCTTCCTGTGGGCGCGGCGCAGGA	888	753	867	1010
GCGAGACGCGGAAGAGGCTTGCGGTTGACCAAAGAA	407	1830	2010	4310
CTCTTTCACAAAGGAAATGGAAACCACAAAGAGGAC	2140	1820	14700	3930
GGCCGTTCTTCCGCCTGCAGGGTGGTCAGCGGAGGT	571	712	446	1010
GGTGGCAACATCCTGGGGAGGGGAACCCACAGGGGA	364	835	452	1100
GAAGTCACTCAGGGAGGAAACCACAGGGCCGGTCCG	466	880	1270	863
GCCCCCATGCTTCCTGTTGTGGGAGATGAAGTGTGG	1710	878	1710	1650
CGGCAGGGAAGCAGGAAACCGCGAGTGGAGAAAGGG	1790	1160	3790	2170
CCTTTACTTCCTTTTACTTCTAACCACAGAATTAAA	444	7760	1810	14200
TATTCAGGCTTCCGGGTGATGTTTGTGGCCACCCGG	3800	671	5020	1510
